LYPLA1 counter = LYPLA1 inhibitors, primary screen, counter-screen for PME1 inhibitor project, biochemical, fluorescence polarization, FP-Rh probe ABPP; 0.16% of 320,000 active; recombinant LYPLA1; inhibition, % at 5.9 µM; AID 2174, 2009;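 active means inhibition above the mean of all tested compounds plus 3 SD, set per campaign, cut at about 14% in these data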;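 further: inhibitors block serine hydrolase probe labeling of LYPLA1 so polarization falls; 0% = enzyme with DMSO and 100% = wells lacking LYPLA1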
Target sequence (O75608 whole entry, looked up): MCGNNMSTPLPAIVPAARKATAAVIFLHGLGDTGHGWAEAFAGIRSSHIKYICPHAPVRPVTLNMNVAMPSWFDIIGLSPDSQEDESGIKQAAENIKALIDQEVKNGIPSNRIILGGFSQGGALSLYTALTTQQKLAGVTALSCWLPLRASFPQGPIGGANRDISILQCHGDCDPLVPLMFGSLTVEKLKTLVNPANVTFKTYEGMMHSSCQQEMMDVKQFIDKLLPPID
PAD4 inh = human PAD4 inhibitors, primary screen, biochemical, fluorescence polarization, 1536-well format; inhibition, % at 6.36 µM; 0.41% of 330,000 active; recombinant PAD4, RCA probe fluorescence polarization; Protein-arginine deiminase type-4 (Homo sapiens), Q9UM07;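 active means percent inhibition above a cutoff equal to the mean of all tested compounds plus 3 SD, cut at about 15% in these data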;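 further: 0% = PAD4 with RCA probe and DMSO and 100% = probe without PAD4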
PME-1 inh = PME-1 inhibitors via competitive probe labeling, primary screen, biochemical, fluorescence polarization, FP-Rh probe, HTS. Protein phosphatase methylesterase 1 (Homo sapiens), Q9Y570. recombinant PME-1. inhibition, % at 5.9 µM. 0.53% of 320,000 active;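 active means inhibition above the campaign mean of all compounds plus 3 SD, cut at about 26% in these data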;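 further: competitive labeling of PME-1 active site by serine hydrolase directed probe; 0% = PME-1 with DMSO and 100% = wells lacking PME-1 enzyme; inhibitors block probe labeling so polarization falls and inhibition rises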
GSTO1 inh = inhibitors of recombinant GSTO1, primary screen, counter-screen for RBBP9 inhibitor project, biochemical, fluorescence polarization; Glutathione S-transferase omega-1 (Homo sapiens), P78417; activity-based probe fluorescence polarization; inhibition, % at 5.96 µM; 1.1% of 300,000 active; AID 1974, 2009;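 active means inhibition above the campaign mean inhibition plus 3 SD, cut at about 35% in these data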;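 further: 0% = GSTO1-1 with DMSO and 100% = wells lacking GSTO1-1 enzyme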
Fam108B counter = mouse Fam108B serine hydrolase inhibitors, primary screen, counter-screen for RBBP9 inhibitor project, biochemical, fluorescence polarization. recombinant Fam108B, FP-Rh probe fluorescence polarization. inhibition, % at 9.51 µM. 0.33% of 300,000 active;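 active means inhibition above the screen mean inhibition plus 3 SD, computed separately per campaign, cut at about 18% in these data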;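 further: inhibitors lower polarization as less probe binds the enzyme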
LYPLA2 inh = LYPLA2 inhibitors, primary screen, counter-screen for PME1 inhibitor project, biochemical, fluorescence polarization, FP-Rh probe ABPP; AID 2177, 2009; recombinant LYPLA2; inhibition, % at 5.9 µM; Acyl-protein thioesterase 2 (Homo sapiens), O95372; 0.38% of 320,000 active;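 active means inhibition above the screen-wide mean plus 3 SD, limit set per campaign, cut at about 26% in these data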;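 further: 0% = LYPLA2 with DMSO and 100% = wells lacking LYPLA2 enzyme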
Target sequence (O95372 whole entry, looked up): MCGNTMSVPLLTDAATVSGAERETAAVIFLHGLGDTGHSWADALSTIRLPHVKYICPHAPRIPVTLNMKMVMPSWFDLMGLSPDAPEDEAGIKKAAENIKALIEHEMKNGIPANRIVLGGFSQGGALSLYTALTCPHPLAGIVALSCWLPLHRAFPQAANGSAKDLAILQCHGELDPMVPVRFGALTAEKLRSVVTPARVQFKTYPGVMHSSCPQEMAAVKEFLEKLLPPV
Fam108b inh conf = mouse Fam108b serine hydrolase inhibitors, confirmation, counter-screen for RBBP9 inhibitor project, biochemical, fluorescence polarization, triplicate; shares compounds with Fam108B counter; recombinant Fam108b, FP-Rh probe fluorescence polarization; inhibition, % at 9.51 µM; 44% of 930 active; AID 1978, 2009;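 active means inhibition above a limit from the primary screen, the mean over all compounds plus 3 SD, cut at about 19% in these data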;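 further: 0% = median of active Fam108b wells and 100% = catalytically dead S170A mutant; inhibitors free the probe so polarization falls as inhibition rises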
Fam108b ABPP HTS = inhibition of mouse Fam108b by HTS hits, late-stage follow-up, biochemical, gel-based ABPP, soluble recombinant form. AID 588649, 2011. inhibition, % at 20 µM. 44% of 260 active. fluorophosphonate probe. shares compounds with Fam108B counter; in the data active means inhibition above about 40%
Numbers without * were called inactive; . = no result given. Compounds with a hit are over-represented: about 1.7% of the library has one in this group of screens.

SMILES	LYPLA1 counter	PAD4 inh	PME-1 inh	GSTO1 inh	Fam108B counter	LYPLA2 inh	Fam108b inh conf	others
Cc1ccccc1/C=N/n1c(-c2cc(-c3ccccc3)n[nH]2)n[nH]c1=S	-0.1	2.4	19.8	-9.8	0.7	-4.4	.
Cc1ccc(NCc2ccccc2F)cc1	-0.8	0.5	-6.3	9.3	18.8*	1.8	0.8
Cc1cc(C)nc(SCc2ccc(C(=O)NN=Cc3cccc(O)c3O)cc2)n1	.	.	.	.	.	.	.	Fam108b ABPP HTS=90.0*
Fc1ccc2nc(Nc3nc4cc5c(cc4s3)OCCO5)sc2c1	-0.9	-4.1	72.3*	8.0	21.3*	8.5	12.0
O=C(CN1CCCc2ccccc21)N/N=C/c1c(O)ccc2ccccc12	-12.3	-1.9	31.1*	-6.3	42.6*	-1.0	16.2
O=C(CSc1nnc(NC(=O)c2c(F)cccc2F)s1)NCc1ccc(F)cc1	1.9	-7.1	1.0	1.7	0.3	1.2	.
O=S(=O)(Nc1ccc(-c2csc(-c3ccccc3)n2)cc1)c1ccc(F)cc1	-35.7	-2.3	-45.7	-11.4	-28.6	-46.2	.
O=C(Nc1ccc(Cl)cc1)Nc1ccc2c(c1)N1CCN=C1S2	-11.8	5.7	20.1	-3.4	21.6*	-2.1	10.0
Clc1ccc(C2Nc3cccc4cccc(c34)N2)cc1	-4.7	1.5	18.6	35.3*	27.8*	1.5	22.5*
COc1cccc(N2CCN(S(=O)(=O)c3ccc4nc(-c5ccccc5)[nH]c4c3)CC2)c1	-11.7	-1.4	13.2	-4.2	20.9*	-67.0	-12.1
Cc1nn(-c2ccccc2)c(Cl)c1C=NNc1ccc(S(=O)(=O)Nc2ccccc2C(=O)O)cc1[N+](=O)[O-]	.	.	.	.	.	.	.	Fam108b ABPP HTS=0.0
O=C(Nc1ccccc1F)Nc1cccc2ccc(O)cc12	-6.7	-18.0	34.1*	10.0	18.4*	0.2	12.7
CCOC(=O)c1sc(NC(=O)Nc2ccc(Cl)cc2)cc1C	-24.2	-3.8	19.8	-56.1	44.1*	-11.3	83.2*	Fam108b ABPP HTS=95.0*
CC(=O)c1cccc(NC(=O)COC(=O)CCC(=O)c2ccc(F)cc2)c1	.	1.8	.	.	.	.	.
Cc1[nH]c(=S)c(C#N)c(C)c1CCC#N	-2.2	-2.3	-0.9	13.6	2.0	-3.1	.
Cc1ccc(S(=O)(=O)N(C)Cc2ccc(C(=O)N/N=C3\CC(=O)CC(C)(C)C3)cc2)cc1	4.7	0.8	6.8	-2.9	3.6	13.4	.
Cn1ccnc1C(=O)c1ccccc1Cl	2.1	7.4	-3.0	5.1	51.6*	7.6	-7.4
Cc1nn(C2CCS(=O)(=O)C2)c(C)c1CN(C)C(=O)c1ccc(S(=O)(=O)N(C)C)cc1 (centres undefined)	.	4.9	.	.	.	.	.
O=C(N/N=C/c1c[nH]c2ccccc12)c1ccn(Cc2ccc(Cl)cc2Cl)n1	-10.5	-7.3	17.5	5.0	20.7*	1.2	0.5
C/C(=N\OC(=O)c1ccccc1)c1cc(-c2ccc(Cl)cc2)no1	-0.3	-3.1	-5.8	0.5	1.1	5.2	.
COc1ccccc1NS(=O)(=O)c1cccc(C(=O)N/N=C/c2ccc(NC(C)=O)cc2)c1	-11.1	-0.3	3.5	-10.8	-3.0	-11.3	.
CCCCOc1ccc(C(=O)Oc2cc(C)[nH]c(=O)c2[N+](=O)[O-])cc1	2.7	1.8	-1.7	0.3	-5.6	5.9	.
c1cc2c3c(cccc3c1)NC1(CCC3(CC1)Nc1cccc4cccc(c14)N3)N2	-8.3	-13.3	47.3*	28.2	36.2*	8.5	6.8
